Among all 190,000 compounds or so, about 790 (0.42%) were called active. For the sample, actives were picked, then their nearest neighbours and some compounds at random. Values without a mark were called inactive.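 The calls were made as follows: active = inhibition above a set limit, the median over all tested compounds plus 3 SD (cut at about 9.5% in these data); inconclusive = no clear call, values can overlap the other calls; inactive = the rest.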
test system: HMG-CoA reductase (Enterococcus faecalis, mvaE); test: class II HMG-CoA reductase enzyme inhibition – biochemical, Enterococcus faecalis, primary screen (AID 1066);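 also: enzyme runs in reverse so mevalonate oxidation gives rising NADPH absorbance; 0% = complete reaction with DMSO and 100% = background rate lacking mevalonate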; conditions: purified E. faecalis HMGR, NADPH absorbance 340 nm kinetic; at 10 µM; stronger effect = higher value

Structure (SMILES) | inhibition
CC1CC(=S)Nc2ccccc2N1Cc1ccccc1 (stereo unspecified) | -4.09%
CCN1/C(=C/c2ccc3ccc(C)cc3[n+]2CC)Sc2ccccc21 | -2.41%
CCOC(=O)CNC(=O)CN1C(=O)CCSc2ccccc21 | 0.21%
COc1ccc(C(=O)NC2CCN(C(=S)Nc3ccccc3)CC2)cc1 | -0.68%
COC(=O)c1cc(NC(=O)c2nn(C)c(=O)c3ccccc23)cc(C(=O)OC)c1 | -0.04%
COc1ccc(C2C(C#N)=C(N)N(c3ncn[nH]3)C3=C2C(=O)CCC3)cc1 (stereo unspecified) | 3.99%
O=C(Nc1cccnc1)c1ccc(Cl)cc1[N+](=O)[O-] | -3.45%
COc1cc(/C=N/n2c(C)n[nH]c2=S)ccc1OCc1ccccc1 | 5.27%
COc1ccc(F)cc1C(=O)C1CCCN(C(=O)CCc2ccccn2)C1 (stereo unspecified) | -4.06%
CCCOCC(O)CC(CC)C(=O)NNC(=S)Nc1ccccc1 (stereo unspecified) | -0.14%
CCc1ccc(CN2C(=O)c3ccccc3C2C(=O)NCC2CCCO2)cc1 (stereo unspecified) | -2.1%
Cc1cc(C(=O)N/N=C/c2cc([N+](=O)[O-])cc(C)c2O)n[nH]1 | 1.28%
COc1ccc(CCCc2nnc(SCc3nc4ccccc4c(=O)[nH]3)n2C)cc1 | 4.13%
CCC(C)(C)NC(=O)CN(Cc1cccs1)C(=O)CNS(=O)(=O)c1ccc(F)cc1 | -1.17%
Cc1cc(NC(=O)CSc2nc3c(cc2C#N)CCCCC3)no1 | -2.85%
CCCCN1C(=O)/C(=C(/C#N)C(N)=O)c2ccccc21 | -0.52%
O=C(CCN1C(=O)c2ccccc2C1=O)NNC(=O)c1ccc(Cl)cc1Cl | -5.06%
COc1ccc(OC)c(-c2csc(NC(=O)C3=NNC(=O)CC3)n2)c1 | -3.44%
CC(=O)Oc1ccccc1C1=NN(C(C)=O)C(c2ccccc2)C1 (stereo unspecified) | -1.75%
O=C(c1ccccc1Cl)N(Cc1ccccc1F)N1C(=O)CCCC1=O | -5.67%
Cc1ccc(Cl)c(NC(=O)CN(C)CC(=O)Nc2ccc(F)c(F)c2F)c1Cl | -3.18%
Cc1cc(C(=O)N/N=C/c2ccc(O)c([N+](=O)[O-])c2)c(C)n1-c1ccc(F)cc1 | 11.2% (active)
CCOC(=O)Cc1csc(NC(=O)C(C)(C)C)n1 | 5.04%
CCC(=O)Nc1sc(C(=O)Nc2ccccc2)c(C)c1C(=O)OC | 13% (active)

Structure (SMILES) | inhibition
CCOC(=O)C1CCCN(C(=O)c2cccc(S(=O)(=O)N3CCOCC3)c2)C1 (stereo unspecified) | 2.45%
CCC(=O)Nc1ccc(Nc2nc(Cl)nc(Nc3ccc(NC(=O)CC)cc3)n2)cc1 | -2.77%
COC(=O)c1ccc(/C=N/N2C(C)CCCC2C)cc1 (stereo unspecified) | -1.41%
Cc1cc(C)c[n+](-c2nc3ccccc3nc2[N-]S(=O)(=O)c2cccs2)c1 | -2.15%
CCOC(=O)C1(Cc2cccc(OC)c2)CCN(C(C)CC(C)(C)O)CC1 (stereo unspecified) | -0.39%
O=C1Nc2ccc([N+](=O)[O-])cc2C1=Nc1cccc(CO)c1 | -7.75%
C/C=C/C=C/C(=O)OCC(=O)Nc1ccc(Cl)cc1 | -6.31%
CCOC(=O)Cc1csc(NC(=O)Nc2ccccc2)n1 | 12.1% (active)
CC1CCCCC1NC(=O)COC(=O)Cc1ccc(Br)cc1 (stereo unspecified) | -8.55%
COc1ccc(N2C(=O)C(Cc3ccccc3)NC2=S)cc1 (stereo unspecified) | -5.65%
C/C(CC(=O)Nc1cccc(F)c1)=N\NC(=O)C(=O)NC1CCCCC1 | -2.25%
Cc1cccc(C(=O)NCCCN2CCCC2=O)c1 | -2.71%
COc1cc(NC(=S)N2CCCC(C)C2)cc(OC)c1OC (stereo unspecified) | 0.35%
CC(=O)c1ccc(NC(=S)N(Cc2ccccc2)C(C)C2CC2)cc1 (stereo unspecified) | -4.01%
O=C1c2ccccc2C(=O)N1CCC(c1ccccc1)c1ccco1 (stereo unspecified) | -3.81%
CCOc1ccc(C(c2c(C)[nH][nH]c2=O)c2c(C)[nH][nH]c2=O)cc1OCC | -2.78%
CCc1ccc(NC(=O)Nc2ccncc2)cc1 | -0.38%
O=C(Oc1cccc(NC2=NS(=O)(=O)c3ccccc32)c1)c1ccncc1 | 13.3% (active)
CCOC(=O)CNC(=O)N1c2ccccc2Sc2ccccc21 | 10.8% (active)
COC(=O)C1=C(C)N(c2ccc(C)cc2)/C(=C/c2ccc(O)cc2)C1=O | 1.84%
COc1ccc(NC(=O)c2sc(N)nc2-c2ccccc2)cc1 | 3.25%
CCOc1ccc(NC(=O)N2CCN(CC)CC2)cc1 | -2.53%
O=C(N/N=C/c1ccco1)c1ccc(C(=O)N/N=C/c2ccco2)o1 | 3.83%
Cc1ccc(CSc2nc3[nH]ncc3c(=O)[nH]2)cc1 | -1.81%

Structure (SMILES) | inhibition
CC(C)(C)C(=O)N1CCC[C@@]1(CO)C(=O)O | -3.2%
O=C(O)C1CCCN1S(=O)(=O)c1ccc2c(c1)CCC2 (stereo unspecified) | 0.94%
CCOc1ccc(NC(=O)CN2CCN(CC(=O)Nc3ccc(OC)cc3)CC2)cc1 | 11.1% (active)
Fc1ccccc1CNC(=S)Nc1ccc(Cl)cc1 | -0.98%
C/C(=N\NS(=O)(=O)c1ccc(Cl)cc1)c1ccc(NC(=O)c2ccco2)cc1 | 2.58%
CN(Cc1ccccn1)Cc1nc(-c2ccc(Cl)cc2)no1 | -4.55%
Cc1cc(C(=O)COC(=O)C2CC2)c(C)n1-c1ccc(F)cc1 | 2.01%
O=C(CCc1[nH]c2ccccc2c1Sc1ccccc1)N(CCO)CCO | -1.48%
O=C(CCN1c2ccccc2Sc2ccccc21)Nc1ccccc1 | -1.11%
CCOC(=O)C1CCN(S(=O)(=O)c2cc(F)ccc2OC)CC1 | -2.34%
S=c1[nH]ccn1-c1ccc(Cl)cc1 | -3.58%
CCOC(=O)c1[nH]cnc1C(=O)Nc1ccccc1C | -0.64%
CC(=O)Nc1ccc(S(=O)(=O)N2CCCC2C(=O)O)cc1 (stereo unspecified) | 18.5% (active)
Cc1ccc(N2C(=O)C3CC3C2=O)cc1 (stereo unspecified) | -5.05%
Cc1c(NC(=S)NC(=O)CCc2ccccc2)c(=O)n(-c2ccccc2)n1C | -5.41%
COc1ccc(-c2cc(-c3ccc(N)cc3)nc(N)c2C#N)cc1OC | 11.6% (active)
O=C(CCn1c(=S)[nH]c2ccccc2c1=O)NCCCN1CCCC1=O | -5.44%
CN(CC(=O)Nc1ccccc1[N+](=O)[O-])Cc1ccc(Br)cc1 | -2.46%
CCC(=O)/C=C1\Sc2ccccc2N1CC | 11.8% (active)
NC(N)=NCCCc1cn(CC(=O)N2CCNCC2)nn1 | -8.27%
Cc1ccc(NC(=O)Nc2cccc(C(F)(F)F)c2)nc1 | -0.23%
O=C1CC(N2CCN(c3ccc(F)cc3)CC2)C(=O)N1c1ccccc1 (stereo unspecified) | -3%
O=C(/C=C/c1ccccc1Cl)Nc1ccc(S(=O)(=O)Nc2ncccn2)cc1 | 9.55% (active)
CC(C)OC(=O)CN1C(=O)c2ccccc2C1=O | 0.65%

Structure (SMILES) | inhibition
Fc1ccccc1Cn1cnc(NC(=S)NCCc2ccccc2)n1 | 15.6% (active)
CCOC(=O)CC(NC(=O)C1c2ccccc2Oc2ccccc21)c1ccc(C)cc1 (stereo unspecified) | -0.18%
CCn1c(/C=C/c2ccc([N+](=O)[O-])o2)nc2ccccc2c1=O | -2.94%
O=Cc1ccc(Oc2cccc(C(F)(F)F)c2)nc1 | -2.83%
CCCn1c(=S)[nH]c2ccc(C(F)(F)F)cc21 | -3.38%
N/C(=N\OC(=O)COc1ccc([N+](=O)[O-])cc1)c1ccc(Br)cc1 | -0.17%
O=C1CCN(C(=S)NCCc2ccccc2)CC1 | 4.83%
CC(C)(C)N(CC#CCC(O)(c1ccccc1)C1CCCC1)CCO (stereo unspecified) | -1.31%
CCOC(=O)N1CCN(CC(=O)Nc2ccc(F)cc2)CC1 | -2.98%
CC(=O)Nc1ccc(NC(=O)C(C)n2c3ccccc3c3nc(=O)cc(C)n32)cc1 (stereo unspecified) | 3.72%
COc1ccc(NC(=O)N2CCCC(c3nc(-c4ccc(F)cc4)no3)C2)cc1 (stereo unspecified) | 1.89%
CC(C)(C)NC(=O)CN(C(=O)c1csnn1)c1ccccc1-c1ccccc1 | 3.37%
CCc1ccc(C(=O)OCC(=O)NCC(F)(F)F)cc1 | -8.47%
Cc1[nH]c2ccccc2c1/C=C(/C#N)C(=O)NC(C)C | -0.57%
CCCCN(C(=O)/C=C/c1ccco1)c1c(N)n(CC(C)C)c(=O)[nH]c1=O | 1.3%
COC(=O)c1c(NC(=O)c2c(Cl)cnn2C)sc(C)c1C | 11% (active)
COc1ccc(NC(=O)c2ccccc2CC[N+](=O)[O-])cc1 | -3.38%
COc1cc(NS(=O)(=O)c2ccc(NC(=O)CN3C(=O)c4ccccc4C3=O)cc2)ncn1 | -9.27%
CC(=O)N1CCN(S(=O)(=O)c2ccc(C)c([N+](=O)[O-])c2)C1C(C)C (stereo unspecified) | 15.5% (active)
CC(C)CC(CC(C)C)=NNC(=O)c1ccc(CSc2nncn2C)cc1 | 1.23%
O=C(CSC1CC(=O)N(CCc2ccccc2)C1=O)Nc1ccc(Cl)cc1 (stereo unspecified) | 0.85%
COC(=O)/C(NC(C)=O)=C(\C)c1ccc(Cl)cc1 | -0.22%
CC(O)c1cccc(NC(=O)Cc2cccc3ccccc23)c1 (stereo unspecified) | -6.15%
Cc1ccc2c(c1)C1CN(C)CCC1N2S(=O)(=O)c1ccc(Oc2ccc([N+](=O)[O-])cc2)cc1 (stereo unspecified) | -1.37%
